Source: PubChem BioAssay (NCI)
Where “and” joins values, the source holds several entries; their conditions need not be identical. Equal values may be shown once. Compounds without any hit were thinned out: in the full panel of roughly 83,000, 20% have a hit.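 In brief: 96-well plates, 48 h treatment, single concentration, percent growth endpoint.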 Values without a mark were called inactive. Calls of active or inactive are those of the source.

Test system: MOLT-4 leukemia
Test: NCI-60 one-dose screen, 48 h (100 = growth as untreated, 0 = no growth, -100 = all killed)
Conditions: 10 µM unless noted
Method: Growth inhibition of the MOLT-4 human tumor cell line is measured as a screen for anti-cancer activity. Cells are grown in 96 well plates and exposed to the test compound for 48 hours. Compounds are tested at a single concentration, which is 10^-5 M for most compounds. The reported endpoint is percent growth (GI% or GIPRCNT), where numbers from 0 - 100% represent growth inhibition, and numbers from -100% - 0 represent cell death. For example, a value of 40 represents 60% growth inhibition. A value of 0 means no net growth occurred over the course of the experiment. A value of -40 indicates 40% of cells at the beginning of the experiment died by the end of the experiment. A value of -100 means all cells are dead at the end of the experiment.
NCI-60 Human Tumor Cell Lines Screen was performed using the standard one-dose NCI protocol, which is described in more detail at https://dtp.cancer.gov/discovery_development/nci-60/default.htm.
Compounds with GIPRCNT values below 10 were considered active. Activity score was based on GIPRCNT using the following formula: […]
Score is 0 for GIPRCNT values of 100 or above, 50 for GIPRCNT values of 0, and 100 for GIPRCNT values of -100.

SMILES | growth
Cc1cc(N=C(N)c2ccccc2)ccc1OCCCCCCCCn1ccnc1 | 14.1%
Clc1ccc2c(NCCNC34CC5CC(CC(C5)C3)C4)ccnc2c1 | -23.1% (active)
CCCCNC(=S)Nc1ccc(OCc2nc3ccc(Cl)cc3[nH]2)cc1 | 9.85% (active)
O=CNc1cccc(-n2cnc3cc(-c4ccc(O)cc4)ccc32)c1 | 27.7%
COC(=O)c1cc(C(=O)C(Br)Br)n2c1ccc1c3ccccc3ccc12 | 22.9%
O=C(NNC(=O)c1ccc(OCc2nc3ccc(Cl)cc3[nH]2)cc1)Nc1ccc(Cl)c(C(F)(F)F)c1 | 60.6%
Cc1cccc(NCC(=O)N2CCN(c3ncnc4c3cnn4-c3ccccc3)CC2)c1 | 58.2%
FC(F)(F)CN1CCN(CCn2c(C(F)(F)F)cc3c(Cl)ncnc32)CC1 | -39% (active)
Cc1cc(C(NC(=O)C2CC3(CC(Nc4cccc5c4C(=O)N(C4CCC(=O)NC4=O)C5=O)C3)C2)c2ccc3c(c2)OC(F)(F)O3)c(O)c2ncccc12 (stereo not given) | 4.24% (active)
Cc1nn(-c2ccccc2)c2nc(C)n(CC(=O)N/N=C/c3cccc([N+](=O)[O-])c3)c(=O)c12 | 88%
O=C(CSc1nc2sc3c(c2c(=O)n1-c1ccc(Cl)cc1)CCCC3)NNC(=O)c1ccc(F)cc1 | 81.3%
NCCCCn1c(SCCc2c[nH]c3ccccc23)nnc1-c1ccc2ccccc2n1 | -35.4% (active)
O=C(NN1C(=O)/C(=C/C=C/c2ccc([N+](=O)[O-])o2)SC1=S)c1ccc([N+](=O)[O-])cc1 | -3.98% (active)
CN1CCN(C(=O)CCN(C(=O)Oc2cc3c(c4ccccc24)[C@H](CCl)CN3C(=O)c2cc3cc(OCCCN4CCC4)ccc3[nH]2)[C@H]2CCSSC2)CC1 | -35.3% (active)
COc1cc(C2CC(c3ccc(Cl)cc3)=Nc3c(N)nc(N)nc3N2)ccc1Oc1nc(Nc2ccc(F)cc2)nc(N(C)C)n1 (stereo not given) | -8.16% (active)
CS(=O)(=O)Nc1cccc(-n2c(COc3ccc(OC(F)(F)F)cc3)nc3ccccc32)c1 | 80.3% and 97%
CN1CCN(C(=O)Oc2cc3c(c4ccccc24)[C@H](CCl)CN3C(=O)c2cc3cc(OCCCN4CCC4)ccc3[nH]2)[C@@H]2CSSC[C@H]21 | -9.2% (active)
CCCCCCCCc1cccc(CC(=O)Nc2ccc(C)cc2C(=O)O)c1 | 17.9% [25 µM]
COc1ccc2c(c1)c(-c1cc(N)n3nc(-c4c[nH]c5ccccc45)cc3n1)cn2C | -1.51% (active)
CCOc1ccccc1[C@H]1C(C(=O)c2ccc(Cl)cc2)C2(N[C@@H]1c1ccccc1)C(=O)Nc1ccc(Br)cc12 (stereo not given in full) | -23.2% (active)

SMILES | growth
COc1cc(/C=C/C(=O)c2ccc(S(=O)(=O)NCCNc3nc(N(C)C)nc(N4CCOCC4)n3)cc2)cc(OC)c1OC | -40.2% (active)
Cc1nc(N)ncc1-c1ccc2ncnc(N3CCc4cc(F)c(Cl)cc43)c2c1 | 11.1%
COc1cc(NC(=O)CSc2nnc(-c3ccc(-c4nc5ccc(Cl)cc5[nH]4)cc3)o2)cc(OC)c1OC | 34.2%
CS(=O)(=O)Nc1cccc(-n2cnc3cc(-c4ccc(O)cc4)ccc32)c1 | 24.4%
CCOc1ccccc1NC(=O)N/C(N)=N/c1nc2ccccc2s1 | 7.53% (active)
O=C1NC(=S)/C(=C/c2cn(-c3ccccc3)nc2-c2ccccc2)S1 | 33.5%
CCC1(OC(=O)c2ccccc2SSCCOC(=O)CCCCC2SCC3NC(=O)NC32)C(=O)OCc2c1cc1n(c2=O)Cc2cc3ccccc3nc2-1 (stereo not given) | 21.8%
O=C(c1ccc(O)cc1)C1[C@H](c2ccccc2Br)[C@@H](c2ccccc2)NC12C(=O)Nc1ccccc12 (stereo not given in full) | 3.1% (active)
O=C(Nc1ccc(S(=O)(=O)N2CCCCC2)cc1)C(Cl)Cl | 117%
COc1ccc(-c2nc3ccc(-c4nnc(SCc5ccccc5)o4)cc3[nH]2)cc1OC | 78.8%
CN(CCSSCCN1CCOCC1)C(=O)Oc1cc2c(c3ccccc13)[C@H](CCl)CN2C(=O)c1cc2cc(OCCCN3CCC3)ccc2[nH]1 | -39.8% (active)
COc1cccc2nc(Nc3cccc(NC(=O)c4ccc(CN5CCN(C)CC5)c(C(F)(F)F)c4)c3)ccc12 | -38.5% (active)
COc1nc(N)ncc1-c1ccc2ncnc(N3CCc4cc(F)c(Cl)cc43)c2c1 | 62.9%
CCN(C(=O)CN1C(=O)/C(=C/c2ccco2)SC1=S)C1CCS(=O)(=O)C1 (stereo not given) | 103%
Cc1ccc(C(C)C)cc1Oc1cccc(-c2c(-c3ccc(C(F)(F)F)cc3)ncn2C2CCNCC2)n1 | -80.3% (active)
O=C1NC(=NC23CC4CC(CC(C4)C2)C3)N/C1=C\c1ccc2ncccc2c1 | -13% (active)
COc1cncc(-c2ccc3ncnc(N4CCc5ccc(Cl)cc54)c3c2)c1 | 4.34% (active)
Fc1ccc(Nc2nnc(-c3c[nH]c4ccccc34)o2)cc1 | 29.6%
CCc1ccccc1-c1nc(CN[C@@H]2C[C@@H]3C[C@H]([C@H]2C)C3(C)C)c(C)o1 | -28.2% (active)
Cc1ccccc1NC(=O)c1cccc(NC(=O)CCl)c1 | 29.7%
